# Screens as filed in PubChem BioAssay.
# Sampled rows, rich in hits. Any-hit rate of the full collection: about 7.3%.
# Luc counter = Counterscreen for Luciferase (Kinase-Glo TM) Inhibition; Luciferin 4-monooxygenase (Photuris pensylvanica), Q27757; Kinase-Glo luciferase, ATP luminescence, 8 min; Potency, µM (top dose mostly 38.3 µM), without a hit: top-dose activity change, negative = inhibition, actives largely listed as inhibitors; actives 0.28% (n = 200,000); AID 1379, 2008; further: on the % scale 0 is the no-effect control and ±100 the full control effect; nearly all actives have a fitted effect of over 60% in size
#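 Compounds were added to a substrate mix at pH 7.2 (50 mM imidazole, 10 uM ATP, within the enzyme's linear range), followed by Kinase-Glo detection reagent; luminescence was measured after 8 minutes at ambient temperature.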
# ELG1 genotox = qHTS screen for small molecules that induce genotoxicity in human embryonic kidney (HEK293T) cells expressing luciferase-tagged ELG1; Potency, µM (titrated, usually from 46 µM), for the others: at the highest dose activity change, positive = activation, hits mostly activators; HEK293T ELG1-luciferase reporter, luminescence, 16 h; AID 504466, 2011; actives 1.3% (n = 330,000); further: % of control where 0% means no effect; nearly all actives have a fitted effect of over 60% in size
#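 HEK293T cells expressing luciferase-tagged ELG1 were treated with compound or DMSO for 16 hr at 37°C. Luciferase activity was then read after 30 min with ONE-Glo at room temperature; rising signal flags genetic stress.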
# Rab9 promoter act = qHTS Assay for Rab9 Promoter Activators | Huh7 Rab9 promoter-luciferase reporter, luminescence, 24 h | Potency, µM (series often up to 9.22 µM), without a hit: at the highest dose activation, negative = inhibition, most hits filed as activators | actives 2.8% (n = 320,000) | AID 485297, 2010; further: % of control where 0% means no effect; nearly all actives have a fitted effect of over 60% in size
#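 Cell-based reporter: Huh7 stable for Rab9 promoter-driven luciferase, plated in reduced-serum medium with 10% FBS at 1500 cells/well, compound-treated 24 h at 37 °C, luminescence read after 10 min reagent.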
# FLuc counter = qHTS profiling assay for firefly luciferase inhibitor/activator using purifed enzyme and Km concentrations of substrates (counterscreen for miR-21 project); Luciferin 4-monooxygenase (Photinus pyralis), P08659; purified FLuc, Km substrates, luminescence inhibition; Potency, µM (highest dose often 57.5 µM), for inactives: at the top dose activity change, negative = inhibition, usual class: inhibitors; actives 6.9% (n = 360,000); AID 588342, 2011;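 further: plate controls were vehicle for no effect and reference inhibitor for full effect; nearly all actives have a fitted effect of over 55% in size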
# Target sequence (P08659 whole entry, looked up): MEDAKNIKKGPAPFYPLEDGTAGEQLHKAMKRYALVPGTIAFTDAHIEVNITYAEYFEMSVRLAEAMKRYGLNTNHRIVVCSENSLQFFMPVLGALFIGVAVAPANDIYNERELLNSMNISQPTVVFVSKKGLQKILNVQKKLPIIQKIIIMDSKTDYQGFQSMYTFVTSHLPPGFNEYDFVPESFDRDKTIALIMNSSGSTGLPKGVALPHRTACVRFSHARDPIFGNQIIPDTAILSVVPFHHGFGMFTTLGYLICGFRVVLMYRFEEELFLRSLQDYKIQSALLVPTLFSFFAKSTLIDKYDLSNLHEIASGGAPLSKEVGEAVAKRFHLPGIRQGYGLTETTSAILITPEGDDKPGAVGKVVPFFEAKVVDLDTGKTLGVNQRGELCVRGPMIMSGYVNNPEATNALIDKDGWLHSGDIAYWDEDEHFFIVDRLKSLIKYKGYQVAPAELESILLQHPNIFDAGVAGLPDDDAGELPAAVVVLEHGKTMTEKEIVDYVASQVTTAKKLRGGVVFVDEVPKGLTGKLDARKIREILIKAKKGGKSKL
#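 Purified P. pyralis luciferase, 10 nM final, with Km-level 10 uM D-luciferin and 10 uM ATP in 50 mM Tris acetate pH 7.5, 10 mM Mg acetate, 0.01% Tween-20, 0.05% BSA; 6-point qHTS titration about 60 µM downward; luminescence read.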
# SMN2 splice enh = qHTS Assay for Enhancers of SMN2 Splice Variant Expression; HEK293 SMN2-luciferase splicing reporter, luminescence, 30-36 h; Potency, µM (series often up to 46.1 µM), for inactives: at the top dose activity change, positive = activation, usual class: activators; actives 2.8% (n = 210,000); AID 1458, 2008; further: % of control where 0% means no effect; nearly all actives have a fitted effect of over 55% in size
#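 HEK293 cells carry an SMN2 […]–luciferase reporter in which exon 7 inclusion puts luciferase in frame. Cells were plated 10-12 h before compound addition, then incubated 30-36 h at 37C. ONE-Glo luminescence was read; sodium butyrate at 4.5 mM final served as control.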
# NPC1 prom act = qHTS Assay for NPC1 Promoter Activators | Potency, µM (highest dose often 9.22 µM), for inactives: at the top dose activation, usual class: activators | actives 2.4% (n = 320,000) | Huh7 NPC1 promoter luciferase reporter, 24 h; further: % of control where 0% means no effect; nearly all actives have a fitted effect of over 60% in size
#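 Quantitative HTS used a cell-based reporter: Huh7 cells stably bearing the NPC1 promoter upstream of luciferase were treated with compounds for 24 h, and promoter activation was read as luminescence.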
# Active calls of the source: *; ? = inconclusive; / = no result shown; [ ] = another dose, or the depositor's remark. The call rests on the fitted dose curve; in most records, active means well fitted curve in the direction sought with a large enough effect; inconclusive means small, poorly fitted or top-dose-only effect, or another doubt; inactive means no such curve, though single readings can be large; an effect the other way counts as inactive or inconclusive. Potency means the concentration at half of the fitted maximal effect.
SMILES,Luc counter,ELG1 genotox,Rab9 promoter act,FLuc counter,SMN2 splice enh,NPC1 prom act
CCc1c(C)sc(NC(=O)c2cccs2)c1C#N,-3.0%,?,?,7.57µM*,11.2µM*,?
C/C(=N\Nc1ccc(C(=O)O)cc1)c1ccc(-n2ccnc2)cc1,4.8%,?,3.98µM*,12µM*,20µM*,2.51µM*
Cc1cc(C)n(-c2nc3ccccc3s2)n1,-26.2%,?,26.8%,21.3µM*,/,16.8%
CCOc1cc(C2C(C#N)=C(N)Oc3n[nH]c(CC)c32)ccc1OCCN1CCOCC1 (stereo not drawn),-1.1%,1.5%,7.3%,0.2%,6.2%,-0.4%
CCOc1ccccc1NC(=O)Nc1ccc2nc(N3CCN(C)CC3)cc(C)c2c1,/,/,/,5.36µM*,/,/
O=C(Nc1ccc2nc(-c3ccc(Br)o3)[nH]c2c1)c1ccco1,-7.7%,-0.9%,?,5.36µM*,-2.2%,?
CN(CC(=O)Nc1ccc(F)c(F)c1)S(=O)(=O)c1cccs1,/,-8.6%,-0.6%,5.7%,/,-2.0%
Cc1ccc(NC(=O)CN2C(=O)CCc3ccccc32)cc1C,/,/,/,23.9µM*,/,/
COc1ccc(-c2nc(CSCC(=O)N3CCN(c4ccccc4F)CC3)c(C)o2)cc1,/,/,/,-17.8%,-65.5%,/
CCCS(=O)(=O)N1CC(=O)N(c2ccc(C)c(Cl)c2)C(C)(C(=O)NC2CCCCCC2)C1 (stereo not drawn),/,/,/,0.5%,/,/
Cn1cccc1-c1nc2ccc(NC(=O)c3cccs3)cc2[nH]1,1.1%,?,2.5%,?,40.7%,0.2%
CCCCOCc1cc(CN2CCN(c3cccc(Cl)c3)CC2)c(O)c2ncccc12,/,/,/,1.1%,22.5%,/
CCN(CC)S(=O)(=O)c1cc(NC(=O)C2Cc3ccccc3C(=O)O2)ccc1C (stereo not drawn),/,0.0%,?,16.9µM*,/,?
Cc1noc(C)c1COC(=O)c1cc(C)n(-c2ccccc2)c1C,-1.5%,?,?,15.1µM*,-10.2%,28.0%
Cc1ccc(NC(=S)c2ccccc2)cc1,-4.0%,?,2.51µM*,4.78µM*,-0.3%[1.84 µM],?
c1ccc(OCCSc2nnnn2C2CCCCC2)cc1,-0.2%,?,1µM*,2.13µM*,11.2µM*,0.562µM*
O=C(O)c1ccccc1SCc1nc2ccccn2c1Br,3.1%,1.9%,0.5%,?,6.3%,-0.4%
COc1ccc(N2CCN(C(=O)c3ccc(-c4nc5ccccc5s4)o3)CC2)cc1,/,1.8%,17.8%,9.53µM*,/,2.4%
CCc1ccc(C(=O)CCC2CCCCC2=O)cc1 (stereo not drawn),1.0%,18.4µM*,?,12µM*,-4.2%,?
CCOC(=O)c1ccc(NC(=O)c2sc3ccccc3c2Cl)cc1,/,/,/,3.0%,7.1%,/
N#Cc1nc(-c2ccco2)oc1NCc1ccco1,-0.8%,4.1%,1.8%,-1.9%,-6.0%,-1.3%
O=C(O)CCC(=O)Nc1cccc(-c2nnc(-c3ccccc3)o2)c1,/,11.0%,-2.4%,21.3µM*,/,2.8%
CC1CN(C(=O)Nc2ccc(C(=O)NCCc3ccccc3)cc2)c2ccccc2S1 (stereo not drawn),/,/,/,-10.0%,14.1µM*,/
CCOC(=O)c1ccc(COC(=O)c2ccc3c(c2)-c2ccccc2C3=O)cc1,-1.8%,-1.4%,-0.3%,0.7%,-20.4%,-5.8%
COc1ccc2c(c1)C1=NN(/C(C)=C/C(C)=O)C(c3cccc(F)c3)C1CC2 (stereo not drawn),-3.0%,-0.1%,9.1%,?,-10.7%,-1.6%
SMILES,Luc counter,ELG1 genotox,Rab9 promoter act,FLuc counter,SMN2 splice enh,NPC1 prom act
O=c1c2ccccc2nc(COc2ccccc2)n1/N=C/c1c[nH]c2ccccc12,1.4%,-0.3%,0.9%,-3.8%,-0.2%,-0.6%
CNc1nnc(-c2ccc(N(C)C)cc2)s1,-12.3%,?,0.447µM*,2.13µM*,2.82µM*,0.562µM*
COc1cccc(NC(=O)Cn2c(=O)n(CCC(=O)NCc3ccccc3OC)c(=O)c3ccccc32)c1,/,/,/,-8.5%,2.4%,/
O=C(c1cc(-c2cccs2)nc2ccccc12)N1CCN(c2ccccc2O)CC1,6.1%,-10.4%,18.4%,21.3µM*,-65.8%,4.6%
COc1ccc(C(=O)O/N=C(\N)c2cccc(C)c2)cc1OC,/,?,?,21.3µM*,/,?
NC(=O)[C@@H]1CCCN1C(=O)c1ccc2oc(CCc3ccccc3)nc2c1,/,?,?,-19.0%,/,?
CC1CCCN(C(=O)COC(=O)Cc2c(F)cccc2Cl)C1 (stereo not drawn),/,?,?,16.9µM*,/,?
Cc1ncc(CO)c(/C=N/N=C/c2ccccc2O)c1O,-2.8%,?,-3.2%,2.39µM*,22.9%,0.6%
CC(=O)Nc1ccccc1,-4.6%,2.4%,/,/,2.8%,/
Cc1ccc(-c2csc(=Nc3ccccc3)n2Cc2ccc3c(c2)OCO3)cc1,/,/,/,-44.0%,?,/
COC(=O)c1ccc(-n2c(C)cc(C(=O)COC(=O)CNS(=O)(=O)c3ccc(C)cc3)c2C)cc1,-0.1%,2.0%,-5.6%,0.0%,-12.1%,-4.8%
Nc1ccc2oc(-c3cccc(Br)c3)nc2c1,-6.5%,2µM*,1.12µM*,2.69µM*,14.1µM*,1.12µM*
COCCNC(=O)/C(C#N)=C/c1cc(C)n(C2CCCCC2)c1C,-2.3%,1.3%,0.794µM*,3.01µM*,6.31µM*,1.78µM*
COC(=O)C1=CN(c2cccc(C)c2)C=C(C(=O)OC)C1c1cc(OC)c(O)c([N+](=O)[O-])c1,-2.2%,-7.5%,-2.4%,16.9µM*,-4.4%,-2.9%
COC(=O)CCCC(=O)N1CCCC(CCC(=O)NCc2ccc(F)c(F)c2)C1 (stereo not drawn),0.3%,?,-3.0%,16.9µM*,/,-4.3%
Cc1ccccc1Nc1oc(-c2ccccc2)nc1-c1ccccc1,-21.8%,/,/,/,-0.4%,/
COc1ccc(C(=O)c2cn(Cc3cccc(C)c3)c3cc4c(cc3c2=O)OCCO4)cc1OC,/,/,/,0.6%,-3.3%,/
Cc1ccc2cc(/C=C/C(=O)c3ccco3)c(Cl)nc2c1,/,?,2.51µM*,?,/,?
CC(Oc1ccccc1)C(=O)OCc1cc(=O)n2nc(C(C)C)sc2n1 (stereo not drawn),/,/,/,-5.4%,/,/
CCc1ccccc1NC(=O)c1cnc2sc(N3CCCC3)nn2c1=O,/,/,/,-5.7%,/,/
O=C(NNC(=S)Nc1ccccc1)c1cccs1,-2.6%,?,1.58µM*,?,10µM*,?
Cc1ccc(O)c(NC(=O)c2cc(-c3ccc4c(c3)OCO4)on2)c1,/,/,/,?,16.5%,/
